Data published in the supplement of paper PMC6555819.

How the values were obtained:
Test in all cases: PBM binding z-score (relative to random genomic background probes); higher = stronger binding; sequences stand for … in GC…GCGATTGACAGCGTAGAATGAAGG
[1] = tested on: FXR:RXRa (NR concentration 270 nM, RXRa partner concentration 90 nM)
Procedure, shortened: (§1)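 Scanned fluorescence from custom Agilent 4×180K protein-binding microarrays was regression-normalized. Binding z-scores use random background probes as reference. Ligand-free nuclear receptor dimers were incubated on the arrays for 1 h and detected with antibodies against each partner (one per run).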

[2] = tested on: LXRa:RXRa (NR concentration 270 nM, RXRa partner concentration 90 nM)
Procedure, shortened: as §1

[3] = tested on: LXRa homodimer (NR concentration 270 nM)
Procedure, shortened: as §1

[4] = tested on: LXRb:RXRa (NR concentration 270 nM, RXRa partner concentration 90 nM)
Procedure, shortened: as §1

[5] = tested on: LXRb homodimer (NR concentration 270 nM)
Procedure, shortened: as §1

[6] = tested on: PPARa:RXRa (NR concentration 270 nM, RXRa partner concentration 90 nM)
Procedure, shortened: as §1

[7] = tested on: PPARg:RXRa (NR concentration 180 nM, RXRa partner concentration 90 nM)
Procedure, shortened: as §1

[8] = tested on: PPARg:RXRa 270nM:90nM, anti-RXR (NR concentration 270 nM, RXRa partner concentration 90 nM)
Procedure, shortened: as §1

[9] = tested on: PPARg:RXRa 30nM:10nM, anti-RXR (NR concentration 30 nM, RXRa partner concentration 10 nM)
Procedure, shortened: as §1

[10] = tested on: PPARg:RXRa 90nM:30nM, anti-RXR (NR concentration 90 nM, RXRa partner concentration 30 nM)
Procedure, shortened: as §1

[11] = tested on: PPARg:RXRa DBDmut IVT, anti-RXR (DBD mutation: RXRa K156A/R161A, NR concentration 270 nM, RXRa partner concentration 90 nM)
Procedure, shortened: as §1

[12] = tested on: PPARg:RXRa IVT, anti-PPARg (NR concentration 270 nM, RXRa partner concentration 90 nM)
Procedure, shortened: as §1

[13] = tested on: PPARg DBDmut:RXRa IVT, anti-PPARg (DBD mutation: PPARg1 K132A/R137A, NR concentration 270 nM, RXRa partner concentration 90 nM)
Procedure, shortened: as §1

[14] = tested on: PPARg DBDmut IVT, anti-PPARg (DBD mutation: PPARg1 K132A/R137A, NR concentration 270 nM)
Procedure, shortened: as §1

[15] = tested on: PPARg homodimer (NR concentration 180 nM)
Procedure, shortened: as §1

[16] = tested on: PXR:RXRa (NR concentration 270 nM, RXRa partner concentration 90 nM)
Procedure, shortened: as §1

[17] = tested on: PXR homodimer (NR concentration 270 nM)
Procedure, shortened: as §1

[18] = tested on: RARa:RXR (NR concentration 270 nM, RXRa partner concentration 90 nM)
Procedure, shortened: as §1

[19] = tested on: RARa homodimer (NR concentration 270 nM)
Procedure, shortened: as §1

[20] = tested on: RARb:RXRa (NR concentration 270 nM, RXRa partner concentration 90 nM)
Procedure, shortened: as §1

Sequence | PBM binding z-score [1] | PBM binding z-score [2] | PBM binding z-score [3] | PBM binding z-score [4] | PBM binding z-score [5] | PBM binding z-score [6] | PBM binding z-score [7] | PBM binding z-score [8] | PBM binding z-score [9] | PBM binding z-score [10] | PBM binding z-score [11] | PBM binding z-score [12] | PBM binding z-score [13] | PBM binding z-score [14] | PBM binding z-score [15] | PBM binding z-score [16] | PBM binding z-score [17] | PBM binding z-score [18] | PBM binding z-score [19] | PBM binding z-score [20]
TAGCCTAGGCCATTGGGCCAGTATAGTACGCATC | -0.681 | -0.881 | -0.612 | -0.883 | -1.27 | -1.09 | 0.237 | -0.512 | -0.597 | -0.438 | -0.378 | 0.553 | -1.56 | -0.875 | -1.33 | -0.947 | -0.712 | -0.936 | -0.489 | 0.356
GCATATAGGTATTACAAGGTGAAAGTCCGATTGT | 0.758 | 0.25 | 0.246 | 0.0719 | -0.375 | 1.38 | 0.78 | 0.981 | 0.434 | 0.722 | 1.46 | 1.46 | 0.48 | 1.21 | 0.307 | 0.0796 | 0.205 | 1.69 | 0.465 | 0.417
AGAATGAGGTTACCAAAGATCTGGGAAACGCTTG | 1.57 | 2.23 | -0.414 | 1.23 | -0.401 | 3.4 | 2.74 | 2.37 | 0.756 | 1.91 | 3.41 | 3.25 | 0.193 | 0.0654 | 0.163 | 0.907 | -0.203 | 1.77 | -0.536 | 1.98
CGTCAAAGTTCAAGGTAACGTCACAGAAAGCAGC | 6.25 | 5.64 | 2.77 | 3.46 | 1.24 | 4.71 | 4.58 | 5.27 | 2.34 | 4.03 | 0.574 | 2.31 | 1.5 | 0.322 | 2.9 | 4.33 | 2.43 | 3.98 | 1.32 | 5.18
CCGACTGGGGTAAAGGTTACCATACTCAGTACGA | 1.25 | 1.37 | -0.204 | 2.11 | -0.702 | 5.22 | 11.1 | 9.31 | 8.82 | 10.7 | 3.8 | 5.39 | 0.251 | 0.0634 | 1.25 | 1.93 | -0.316 | 3.23 | 0.475 | 2.02
CCTAGCAGGCCTATCTGGGTCACTCAAGGCTTGA | 0.317 | 0.546 | -0.58 | 0.838 | -1.2 | 3.07 | 1.7 | 2.01 | -0.0826 | 1.15 | 3.65 | 4.63 | -0.467 | -0.863 | 0.541 | 0.789 | -0.468 | 1.38 | -0.645 | 0.909
TCATATATGTAAATGCTAGGTGAAAGTCCGATCT | 0.494 | 0.5 | 0.273 | 0.561 | 0.139 | 0.627 | 0.741 | 1.86 | 3.23 | 2.59 | 2.12 | 0.736 | 1.47 | 0.87 | -0.136 | 0.601 | 0.0676 | 0.644 | 0.525 | 0.329
ACTAGCAGGCCAATTTTGGGTCACTCAAACAAAG | 0.105 | 0.0624 | 0.139 | 0.747 | -0.68 | 1.8 | 0.396 | 0.508 | -0.304 | -0.0238 | 1.13 | 1.84 | 0.126 | -0.427 | 0.323 | 0.759 | -0.305 | 1.38 | -0.793 | 1.45
AGAATGAGGTTACCAAAGATCACGGAAACGCTTG | 2.28 | 6.94 | 0.129 | 3.82 | -0.202 | 3.5 | 2.79 | 2.7 | 0.915 | 2.03 | 3.7 | 3.26 | 1.1 | 0.644 | 0.807 | 2.1 | -0.253 | 2.3 | 0.0214 | 2.15
ATCTCTAGGTAAAGAAAGTTCAGTGAATGCAAAT | 0.762 | 4.7 | 1.94 | 1.58 | 0.904 | 1.38 | 0.409 | 0.933 | 0.542 | 0.768 | 2 | 1.69 | 1.32 | 0.83 | 1.41 | 2.68 | 1.68 | 1.42 | 1.41 | 1.82
ATCGAAAGGTCGAGGTGTGTATAGAGAAAGGGAA | 3.92 | 3.39 | 0.47 | 2.82 | 0.483 | 4.43 | 2.6 | 3.16 | 1.2 | 2.19 | 0.539 | 1.92 | 1.19 | 0.613 | 1.6 | 2.17 | 0.958 | 3.25 | 1.16 | 4.03
TCCAGTAGGTTAGTCGGGGCATTCAGCCAACATA | 0.407 | 0.471 | 0.422 | 0.794 | -0.477 | 1.38 | 0.45 | 2.08 | 2.7 | 2.41 | 3.62 | 3.02 | -0.197 | -0.452 | 0.925 | 0.439 | 0.18 | 0.346 | 0.0406 | 0.79
CCAGACAGGTGAAAGGTAACGCAGTCTGGTACGC | 0.748 | 0.83 | -0.423 | 0.898 | -0.326 | 3.57 | 5.87 | 6.19 | 4.19 | 6.4 | 2.46 | 3.24 | -0.31 | 0.017 | 1.67 | 0.869 | -0.124 | 2.01 | 0.457 | 1.47
